# Shiga inhibitor – Shiga toxin inhibition | Vero cells, Shiga toxin protein synthesis inhibition reporter | 9.2% of 290,000 active | inhibition, % at 38.7 µM; in the data active means inhibition mostly above about 28%, no sharp cut-off; inactive means mostly below about 43%; further: 0% is about no effect
# CHX counter – counter-screen hit for Shiga toxin inhibitors, cycloheximide; max response, %; cell reporter, cycloheximide protein synthesis inhibition counterscreen; 12% of 300,000 active; in the data active means max response mostly above about 13%, no sharp cut-off; inactive means mostly below about 14%; further: read at 38.3 µM for the half of the compounds with a filed dose; 0% is about no effect
# Pf growth 48h – inhibits P. falciparum growth in the first generation, 48 h | P. falciparum luciferase growth in erythrocytes, 48 h | 5.9% of 310,000 active | Potency, µM (series often up to 28.7 µM), for the others: top-dose activity change, negative = inhibition, actives largely listed as inhibitors; active means well fitted inhibition curve with a large enough effect; inconclusive means small, poorly fitted or top-dose-only effect, or another doubt; inactive means no such curve, though single readings can be large or run the other way; further: potency means the concentration at half of the fitted maximal effect; on the % scale 0 is the no-effect control and ±100 the full control effect
#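 In quantitative HTS format, infected erythrocytes bearing luciferase-reporter parasites were treated for a single generation at 37 C. Luminescence after adding detection reagent served as the growth measure.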
# SARS PLpro yeast – inhibitors of SARS-CoV papain-like protease in yeast; S. cerevisiae expressing SARS-CoV PLpro, growth rescue; Potency, µM (highest dose often 32.9 µM), without a hit: at the highest dose activity, positive = growth rescue, most hits filed as activators; 0.19% of 330,000 active; AID 485353; further: potency means the concentration at half of the fitted maximal effect; 0% is about no effect; nearly all actives have a fitted effect of over 55% in size
# NS1 inh – influenza NS1 inhibition. AID 2326. 0.4% of 270,000 active. Potency, µM (highest dose often 46.1 µM), inactives show top-dose activity, positive = more growth; further: potency means the concentration at half of the fitted maximal effect; actives are rising curves; nearly all actives have a fitted effect of over 50% in size
#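 OD600 was taken as the measure of yeast growth restored by compound in an NS1-expressing S. cerevisiae strain. Cells had been washed out of glucose medium and diluted 1:100 into galactose -URA medium, pH 6.0.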
# Pf growth 96h – inhibits malaria parasite growth, 96 h | P. falciparum luciferase reporter growth, 96 h | Potency, µM (doses to about 28.7 µM), without a hit: at the top dose activity change, negative = inhibition, actives largely listed as inhibitors | 6.9% of 320,000 active | AID 504834; active means well fitted inhibition curve with a large enough effect; inconclusive means small, poorly fitted or top-dose-only effect, or another doubt; inactive means no such curve, though single readings can be large or run the other way; further: potency means the concentration at half of the fitted maximal effect; on the % scale 0 is the no-effect control and ±100 the full control effect
#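 Plates of compound plus infected erythrocytes (2% hematocrit, 0.05% parasitemia final) incubate 96 hours, 37 C, 5% CO2. Detection reagent added; reduced luminescence from the parasites' luciferase reporter flags inhibition.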
# An asterisk follows results filed as active; u = inconclusive; x = no result given; [ ] = remark or other dose. Hits are enriched below; roughly 21% of the tested compounds scored in any of these assays. Unless noted, the call rests on the fitted dose curve.
SMILES,Shiga inhibitor,CHX counter,Pf growth 48h,SARS PLpro yeast,NS1 inh,Pf growth 96h
O=C(O)c1ccc(Cc2ccccc2C(=O)O)cc1,x,x,x,x,-8.3%,x
c1ccc2c(CN3CCSCC3)cccc2c1,x,4.3,11.8%,7.2%,-6.2%,u
CCn1c(C)c(C(C)=O)c(N2CCCCC2)nc1=S,-7.2,1.6,-0.2%,0.8%,1.8%,11.7µM*
CCOC(=O)N1CCN(C(=O)c2ccc3nc(SCc4ccc(F)cc4)n(C)c3c2)CC1,-6.6,-2.5,u,-10.6%,-24.9%,x
Cc1nc(C(N)=O)nc2ccccc12,15.2,1.4,63.8%,1.6%,2.0%,50.4%
O=C(NC1CCS(=O)(=O)C1)c1ccc(-c2ccc(Br)cc2)o1 (stereo not given),34.9,18.9*,x,-2.0%,-10.0%,u
CC(C)(C)NC(=O)C(c1ccc(-c2ccccc2)cc1)N(C[C@H]1CC[C@@H]([C@@H]2CC[C@H](CO)O2)O1)C(=O)c1cccc(Cl)c1 (stereo not given in full),x,x,x,-17.1%,x,x
CC(C)(C)c1ccc(C(=O)Oc2ccccc2CCC(=O)O)cc1,5.2,5.3,-1.1%,-1.7%,0.2%,0.0%
CNC(=S)Nc1cccc(Cl)c1C,-13.2,-5.9,5.3%,-0.3%,2.6%,-2.9%[5.75 µM]
Cc1ccc(/C=N/n2c(C)cc(C)c(C#N)c2=O)cc1,7.9,-3.9,14.7µM*,9.4%,0.4%,14.7µM*
CCc1nnc(NS(=O)(=O)c2ccc(NC(=O)c3cccc([N+](=O)[O-])c3)cc2)s1,-7.1,-1.4,6.0%,4.9%,21.7%,-16.2%
Cc1ccc(NC(=O)CSC2=C(C#N)C(c3ccco3)C3=C(CCCC3=O)N2)cc1 (stereo not given),32.3,18.6*,u,2.7%,u,33.7%
CCn1c(SCC(=O)Nc2ccccc2C(=O)OC)nnc1-c1ccc(N)cc1,-5.1,1.3,u,3.6%,u,u
Cc1ccc2nc(-c3ccc(N4C(=N)SC5CS(=O)(=O)CC54)cc3)sc2c1 (stereo not given),126.3*,46.4*,46.0%,6.2%,20.8%,-14.3%
CCCCOC(=O)Nc1nc(CC(=O)OCC)cs1,30.4,14.7*,13.2%,-0.7%,0.1%,x
COc1ccc(CCNC(=O)C(=O)NCC2OCCCN2S(=O)(=O)c2cc(C)ccc2C)cc1 (stereo not given),-8.2,-1.0,u,-3.5%,7.2%,13.1µM*
Cc1cc(C)cc(N(CC(=O)Nc2ccc(C(F)(F)F)cc2)S(=O)(=O)c2c(C)[nH]c(=O)[nH]c2=O)c1,-4.0,1.0,14.7µM*,1.6%,22.1%,5.6%
COc1cccc2sc(Nc3nnc(-c4cccs4)o3)nc12,73.8*,21.5*,u,-14.9%,-122.9%,143.6%
O=C(CCN1C(=O)c2ccccc2S1(=O)=O)NCc1ccc(F)cc1,x,x,3.5%,4.5%,x,32.5%
CC(C)C(=O)Nc1cccc(NC(=O)c2cc3ccccc3o2)c1,42.2*,54.0*,69.4%,-3.6%,-34.5%,x
